ssDAF-12 act: activates DAF-12 receptor from parasite S. stercoralis | HEK293 ssDAF-12/GRIP1 lit1-tk-luc reporter, luminescence; % of 3 µM dafachronic acid response | activation, % at 6.8 µM | 370,000 tested, 1% active | AID 652126;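 active = activation above the mean over all tested compounds plus 3 SD, cut at about 0.9% in these data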;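 note: 0% = DMSO-only wells and 100% = 3 µM delta7-dafachronic acid wells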
AHR act: activates the human aryl hydrocarbon receptor; 320,000 tested, 2.5% active; AHR-responsive luciferase reporter cells, luminescence; P35869; AID 2796; activation, % at 5 µM; in the data active = activation above about 47%;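 note: 0% = vehicle wells and 100% = reference agonist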
DAX1 inh-1: NR0B1 (DAX1) inhibition; P51843; HEK293 Gal4-DAX1 luciferase reporter, luminescence; inhibition, % at 6.75 µM; 340,000 tested, 0.99% active; AID 504766;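 active = inhibition above the mean over all tested compounds plus 3 SD, cut at about 4.2% in these data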;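 note: 0% = DAX1-transfected cells with DMSO and 100% = empty-vector control cells with DMSO; inhibition shows as a rise in luminescence from relieved DAX1 repression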
hgDAF12 agonist: agonists of H. glycines DAF-12 nuclear receptor. HEK293 GAL4-hgDAF12 UAS-luciferase reporter, agonist luminescence; normalized to butyrate control. activation, % at 6.8 µM. 370,000 tested, 1.8% active. AID 687014;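 active = activation above a cutoff set at the mean of all screened compounds plus 3 SD, cut at about 10% in these data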;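 note: 0% = DMSO wells and 100% = sodium butyrate wells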
hcDAF-12 act: activators of H. contortus DAF-12 nuclear receptor; activation, % at 6.8 µM; 370,000 tested, 1.4% active; HEK293 hcDAF-12 lit1-tk-luc reporter, luminescence; 0% DMSO, 100% Δ7-dafachronic acid;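 active = activation above the mean of all tested compounds plus 3 SD, cut at about 5.5% in these data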;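 note: 100% = response to 3 µM Δ7-dafachronic acid high control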
DAX1 inh-2: inhibitors of DAX1 repression of SF-1 activated StAR promoter; inhibition, % at 6.8 µM; 370,000 tested, 1.1% active; AID 652010; HEK293T StAR-luciferase reporter, SF-1/DAX-1 repression relief;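 active = inhibition above the mean over all tested compounds plus 3 SD, cut at about 3.6% in these data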;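 note: 0% = DAX-1 cells with DMSO and 100% = cells lacking DAX-1 with DMSO; higher inhibition means more luminescence from relief of DAX-1 repression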
DAX1 inh confirm: confirmation of human DAX1 (NR0B1) inhibitors; HEK293T StAR-promoter luciferase reporter, SF-1/DAX-1 repression; shares compounds with DAX1 inh-2; 2,400 tested, 87% active; inhibition, % at 6.8 µM;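 active = inhibition above the average of every tested compound plus 3 SD, cut at about 3.8% in these data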;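 note: 0% = DAX-1 cells with DMSO and 100% = no DAX-1 control cells with DMSO; active compounds raise luminescence by relieving repression of the StAR reporter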
Target sequence (P51843 whole entry, looked up): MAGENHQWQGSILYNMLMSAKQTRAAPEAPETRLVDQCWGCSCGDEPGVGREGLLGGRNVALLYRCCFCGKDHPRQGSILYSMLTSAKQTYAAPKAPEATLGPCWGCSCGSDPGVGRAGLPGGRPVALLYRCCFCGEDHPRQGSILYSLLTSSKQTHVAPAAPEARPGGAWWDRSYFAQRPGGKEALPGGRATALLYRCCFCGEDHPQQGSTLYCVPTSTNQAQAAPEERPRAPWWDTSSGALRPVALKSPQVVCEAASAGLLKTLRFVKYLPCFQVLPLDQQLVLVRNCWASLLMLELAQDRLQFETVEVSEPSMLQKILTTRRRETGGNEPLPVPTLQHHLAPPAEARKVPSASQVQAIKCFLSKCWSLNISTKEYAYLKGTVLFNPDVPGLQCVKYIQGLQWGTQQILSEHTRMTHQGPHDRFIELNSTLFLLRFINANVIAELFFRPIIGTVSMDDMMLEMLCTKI
SF1 mutant ctr: nonselective inhibitor or artifact in SF-1 mutant DAX1 counter-screen. shares compounds with DAX1 inh-2. HEK293 StAR-luciferase, SF-1 AF2 mutant, luminescence. inhibition, % at 6.8 µM. 2,400 tested, 78% active;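 active = inhibition above the mean of all tested compounds plus 3 SD, cut at about 3% in these data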;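 note: 0% = DAX-1 transfected cells with DMSO and 100% = cells without DAX-1 with DMSO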
* marks the source's active call; other numbers are inactive results; x = no result given. Shown are actives, neighbours in structure and some others; about 5.7% of the full set was active somewhere.

SMILES	ssDAF-12 act	AHR act	DAX1 inh-1	hgDAF12 agonist	hcDAF-12 act	DAX1 inh-2	DAX1 inh confirm	SF1 mutant ctr
CCCOc1ccc(F)cc1-c1cc(C(=O)Nc2ccc(OC)cc2C)[nH]n1	-1	x	x	-2	-1	2	x	x
COC(=O)Cc1ccc(NC(=S)N2CCN(CCO)CC2)cc1	-1	-1	2	2	0	0	x	x
O=C(COC(=O)/C=C/c1ccc(OC(F)F)cc1)NC1CCCCCC1	-1	-1	1	-5	0	-1	x	x
O=C(NCC1CCCO1)c1cccc(NS(=O)(=O)c2ccc(Br)cc2)c1 (stereo not drawn)	-1	0	-1	-2	0	-2	x	x
COCC1CCN(C(=O)CCc2nnc(CCCCc3ccccc3)o2)CC1	-2	0	-1	-2	-2	0	x	x
CCc1ccc(C(=O)NNC(=O)Cn2c(=O)cnc3ccccc32)cc1	-1	0	-1	2	-1	5.4*	2	-1
C=CCN=C1NC(c2ccccc2C(F)(F)F)C(C(=O)OC)=C(C)N1Cc1ccc(C(F)(F)F)cc1 (stereo not drawn)	-1	x	x	-1	1	1	x	x
C=CCN1C(=O)c2n[nH]c(COC)c2C1c1ccc(F)cc1 (stereo not drawn)	0	x	x	0	3	-1	x	x
Cc1ccc2nc(-c3cccc(Br)c3)c(Cc3ccccc3C(F)(F)F)n2c1	0	x	x	7	0	5.1*	4.0*	4.2*
COc1cccc(N=CNc2cccc(OC)c2)c1	0	x	1	9	2	4.7*	5.4*	3.4*
CC(C)Oc1ccc(S(=O)(=O)N2CCCCC2)cc1NC(=O)CN1C(=O)NC(C)(C2CC2)C1=O (stereo not drawn)	-1	-1	0	-2	-1	4.7*	1	2
Cc1sc(=NC(=O)c2ccco2)n(C)c1-c1ccccc1	0	-3	-1	10	3	5.5*	14*	6.3*
Cc1ccsc1C(=O)OCC(=O)N1CCc2ccccc2C1	0	1	2	11*	2	6.9*	13*	5.9*
O=[N+]([O-])c1ccccc1S(=O)(=O)Nc1cccc(-c2ccc(N3CCOCC3)nn2)c1	0	2	1	5	1	5.2*	7.0*	5.2*
CCc1ccc(C(=O)NCC2(c3ccccc3)CCOCC2)o1	-1	x	1	13*	3	4.6*	6.7*	3.4*
c1ccc(Nc2nc3ccccc3n3nnnc23)cc1	0	33	2	7	4	2	x	x
Cc1ccc(N=CC2=C(O)CC(c3cccc(Cl)c3)CC2=O)cc1 (stereo not drawn)	-1	3	1	0	-1	0	x	x
Cc1cc(NC(=O)COc2cccc([N+](=O)[O-])c2)no1	0	-2	0	-2	0	0	x	x
Nc1[nH]c(C(=O)c2ccc(Cl)cc2)c(-c2ccc(Br)cc2)c1C(=O)c1c[nH]c2ccc(F)cc12	-1	x	x	3	1	1	x	x
CC(=O)Nc1nnc(COc2ccccc2)s1	-1	10	1	3	-1	0	x	x
COc1ccc(C(=O)CSc2nccn2C)c(OC)c1	0	x	1	11*	3	6.9*	5.5*	3
CCS(=O)(=O)c1ccc2oc(Nc3ccccc3Br)nc2c1	0	-6	3	8	1	2	x	x
COCc1c(C(=O)N2CCN(Cc3nc4ccccc4s3)CC2)oc2ccccc12	0	10	1	0	1	-2	x	x
CCN(CC)CCCn1c2c(c(SCC(=O)N3CCCc4ccccc43)nc1=O)CCC2	-1	-1	0	1	0	8.0*	2	0
CC(=O)Nc1ccc(NC(=S)NC(=O)C2CCCC2)cc1	-1	2	1	4	0	4.9*	2	0
SMILES	ssDAF-12 act	AHR act	DAX1 inh-1	hgDAF12 agonist	hcDAF-12 act	DAX1 inh-2	DAX1 inh confirm	SF1 mutant ctr
COC(=O)c1c(C)[nH]c(C(=O)COC(=O)CCNS(=O)(=O)c2cccc(C(F)(F)F)c2)c1C	-1	3	1	2	-1	0	x	x
Cc1ccc(CNC(=O)Cc2noc3ccccc23)cc1	0	3	0	11*	3	9.5*	8.2*	4.8*
COc1cccc(-c2nnc(-c3ccc4ccccc4c3)o2)c1	0	x	3	10	4	5.5*	15*	6.1*
COc1ccc(NC(=O)c2cc([N+](=O)[O-])ccc2N2CCCC2)cc1S(N)(=O)=O	-1	x	0	-1	0	-1	x	x
NC(=Nc1cccc(F)c1)NC(=O)OCc1ccccc1	0	x	x	7	0	5.2*	5.2*	3.6*
Cc1c(C(=O)N2CCCCC2C)sc2ncnc(N3CCc4ccccc4C3)c12 (stereo not drawn)	-2	5	0	-1	-1	-1	x	x
O=C(CC(C(=O)O)c1ccc(Cl)cc1)c1ccc(Cl)c(Cl)c1 (stereo not drawn)	-1	3	-2	0	-1	0	x	x
Cc1cccc(OCc2n[nH]c(=S)n2-c2ccccc2)c1	-2	-2	2	-2	-1	-1	x	x
N/N=C(/Cc1nc2ccccc2[nH]1)c1ccc([N+](=O)[O-])cc1	0	20	0	5	-1	1	x	x
C[C@H]1COc2cc(Br)ccc2S(=O)(=O)N1Cc1cn(Cc2ccco2)nn1	0	x	x	-2	-3	0	x	x
CCN1CCN(S(=O)(=O)c2ccc(Cl)c(C(=O)NCCc3ccccc3)c2)CC1	0	8	1	7	2	5.6*	3	3
Cc1ccc(C(=O)OCc2cc(=O)n3c(C)csc3n2)s1	-1	1	0	2	2	4.8*	3	2
COc1ccc2oc(C(=O)Nc3ccc(C)cn3)c(C)c2c1	0	75*	3	11*	4	5.0*	10*	6.6*
Cc1cnc(C(=O)N(c2ccccc2)C(c2ccccc2)c2nc3ccccc3[nH]2)cn1 (stereo not drawn)	0	x	x	9	3	6.0*	5.0*	3.7*
O=C(NCCc1ccccc1)c1ccc([N+](=O)[O-])cc1	1	-1	-2	10	6	5.3*	13*	7.1*
CCSc1ccccc1C(=O)NCCc1ccccc1	-1	13	0	1	2	1	x	x
CCOc1ccc(-c2cn3ccccc3n2)cc1	0	-11	-3	10	5.8*	9.9*	14*	4.4*
